From PubChem BioAssay AID2284198 (EPA ToxCast)
Activity calls are given as the source filed them. How the source made its calls: active means hit-call score of the fitted dose curve at least 0.9, where 1 is the maximum; inactive means score below 0.9.

Each molecule was assayed against human Adenosine Transporter, SLC29A1 (gene 2030) (UniProt Q99808) (assay: ERF_TW_TR_hSLC35B3: Eurofins (ERF) Transporter Radioligand Binding LeadHunter Assay for human Adenosine Transporter Antagonism).
Method: ERF_TW_TR_hSLC35B3 is a biochemical, single-readout assay that uses extracted gene-proteins in a cell-free assay. Measurements were taken 1 hour after chemical dosing in a 96-well plate. See Adenosine Human Transporter Binding (Antagonist Radioligand) Assay, Panlabs.ERF_TW_TR_hSLC35B3 is an assay component calculated from the ERF_TW_TR_hSLC35B3 assay. It is designed to measure radioligand binding using a type of binding reporter as detected by scintillation counting with radiometry technology.Data from the assay component ERF_TW_TR_hSLC35B3 was analyzed at the assay endpoint, ERF_TW_TR_hSLC35B3, in the positive analysis fitting direction relative to DMSO as the negative control and baseline of activity. Using a type of binding reporter, loss-of-signal activity can be used to understand changes in transporter binding as they relate to gene SLC29A1. To generalize the intended target to other relatable targets, this assay endpoint is annotated to the transporter intended target family, where the subfamily is nucleoside transporter.
This assay measures binding of [3H]Nitrobenzylthioinosine to sites associated with the transporter of adenosine. Human adenosine transporter membranes are prepared in Tris-HCl buffer pH 7.4. A 24 ug aliquot of membrane is incubated with 0.5 nM [3H]Nitrobenzylthioinosine for 60 minutes at 25C. Non-specific binding is estimated in the presence of 5 uM nitrobenzylthioinosine. Membranes are filtered and washed, the filters are then counted to determine [3H]Nitrobenzylthioinosine specifically bound. Compounds are screened at 10 uM.Test Sample Requirements: Minimum for 1) Screen: 25 ul of 10 mM stock -OR- 1 mg (pre-weighed). 2) Dose Response: 60 ul of 10 mM stock -OR- 1 mg (pre-weighed).

Sequence of human Adenosine Transporter, SLC29A1 (gene 2030) (Q99808 whole entry, looked up): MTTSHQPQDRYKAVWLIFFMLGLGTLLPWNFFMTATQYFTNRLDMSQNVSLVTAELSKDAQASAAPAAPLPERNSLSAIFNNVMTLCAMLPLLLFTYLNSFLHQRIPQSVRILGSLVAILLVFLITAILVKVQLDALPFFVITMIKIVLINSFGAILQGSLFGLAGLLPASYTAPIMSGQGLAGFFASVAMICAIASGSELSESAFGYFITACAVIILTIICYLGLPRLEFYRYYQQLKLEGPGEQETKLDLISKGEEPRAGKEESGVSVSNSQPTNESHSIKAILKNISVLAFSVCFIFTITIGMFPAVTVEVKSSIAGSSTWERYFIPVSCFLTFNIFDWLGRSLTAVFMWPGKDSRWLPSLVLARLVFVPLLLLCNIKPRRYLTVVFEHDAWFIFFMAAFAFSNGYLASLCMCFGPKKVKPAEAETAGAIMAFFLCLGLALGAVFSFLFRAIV

AC50, active:
COc1cc(/C=C/C(=O)CC(=O)/C=C/c2ccc(O)c(OC)c2)ccc1O 98 nM
O=C(/C=C/c1ccc(O)cc1)CC(=O)/C=C/c1ccc(O)cc1 153 nM
COc1cc(CCC(=O)CC(=O)CCc2ccc(O)c(OC)c2)ccc1O 574 nM
